This is part of a sample that, as a whole, favours compounds with a hit. Of some 83,000 tested, about 20% had one in any assay.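 Activity criterion: percent growth below 10, measured after cells in 96-well plates were exposed to a single compound concentration for 48 hours.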 Calls of active or inactive are those of the source.

For one experiment, the system named is OVCAR-3 ovarian. The experiment is described as follows: NCI-60 one-dose screen, 48 h (100 = growth as untreated, 0 = no growth, -100 = all killed). Particulars: 10 µM unless noted.
Consider `N#C/C(C(=O)c1ccccc1)=C1/C(=O)Nc2ccc(F)cc21`, for which the growth is 106% (inactive).

Turning to `C=C(C)[C@@H]1CC[C@]2(C(=O)NCCCN)CC[C@]3(C)[C@H](CC[C@@H]4[C@@]5(C)CC[C@H](O)C(C)(C)[C@@H]5CC[C@]43C)[C@@H]12`, the growth is -45.9% [100 µM] (active).

Turning to `O=C1/C(=C\c2cn(CC(O)CN3CCCCC3)c3ccccc23)c2ccccc2N1c1c(Cl)cccc1Cl` (configuration not stated), the growth was -99.6% (active).

Take `Nc1cccc2c1C(=O)c1cccc(NC(=O)c3ccccc3)c1C2=O`: the growth was -41.1% (active).

In the case of `CCNc1cc2c(cc1Br)-c1ccccc1C2=O`, the growth was 91.8% (inactive).

Turning to `CCOc1cccc2c(NC(C)CCCN(CC)CC)c(C)cnc12` (configuration not stated), the growth is 110% (inactive).

With `COc1cc(/C=C/C(=O)/C=C/c2ccc(-n3ccnc3C)cc2)ccc1O`, the growth was 23.7% (inactive).

As for `COc1cc(-c2nc(SCCC(C)C)nc(Nc3ccccc3)c2C#N)cc(OC)c1OC`, the growth is 103% (inactive).

On to `Nc1ccc(Cl)c([N+](=O)[O-])c1`, for which the growth was 114% (inactive).

As to `COc1cccc(-c2[nH]c(=S)ncc2C(=O)c2ccccc2)c1`, the growth is 83.2% (inactive).

Regarding `O=C(N=c1n(-c2ccccc2)nc2n1CCN2C1=NCCN1C(=O)c1ccc(Cl)cc1)c1ccc(Cl)cc1`, the growth is 53.6% (inactive).

`COc1cc2c(=O)[nH]c3cc([N+](=O)[O-])ccc3c2cc1[N+](=O)[O-]`: the growth is 63.7% (inactive).

Take `O=C(Nc1cccc2ccccc12)c1cc2ccccc2cc1O`: the growth was 19.9% (inactive).

Turning to `Cc1ccc(N)c(O)c1`, the growth is 87.7% (inactive).

On to `CCOC(=O)CCC[P+](c1ccccc1)(c1ccccc1)c1ccccc1`, for which the growth is 45.9% (inactive).

Regarding `CCN(CC)c1cc(N)c(Cc2c(N)cc(N(CC)CC)cc2Cl)c(Cl)c1`, the growth was 47.2% (inactive).

Turning to `CSc1nc(N)c(N=Nc2ccc(S(=O)(=O)Nc3nnc(C)s3)cc2)c(=O)[nH]1`, the growth is 106% (inactive).

In the case of `CC1(C)C(=O)/C(=C\c2cccnc2)C[C@]2(C)[C@H]3CC[C@@H]4[C@H]5[C@H](C(=O)/C=C/c6cccnc6)CC[C@]5(C(=O)O)CC[C@@]4(C)[C@]3(C)CC[C@@H]12`, the growth is -75.4% [100 µM] (active).

Take `N#CCCc1c[nH]c2ccccc12`: the growth is 98.7% (inactive).

As to `C[C@@H]1C[C@H]2C(=O)O[C@@H](C)[C@H](NC(=O)[C@H](Cc3cc(F)cc(F)c3)NC(=O)Nc3ccc(C4CC4)cc3F)C(=O)N3CCC[C@H]3C(=O)N3CCCC[C@H]3C(=O)N[C@@H](C)C(=O)N2C1`, the growth was 5.07% (active).

Consider `CCN(CC)CCCC(C)Nc1c2ccc(C)cc2nc2ccc(OC)cc12` (configuration not stated), for which the growth is 28.9% (inactive).

In the case of `C#CCNC(=O)CC[C@]1(C)[C@H]2CC[C@@H]3[C@@H]([C@@](C)(O)CCC=C(C)C)CC[C@@]3(C)[C@]2(C)CC[C@H]1C(=C)C`, the growth was -26.4% [100 µM] (active).

`CC1(C)CC[C@]2(C(=O)O)CC[C@]3(C)C(=CC[C@@H]4[C@@]5(C)C/C(=C/c6ccco6)C(=O)C(C)(C)[C@@H]5CC[C@]43C)[C@@H]2C1`: the growth is -70% [100 µM] (active).

For the compound `C=C(C)[C@@H]1CC[C@]2(C(=O)O)CC[C@]3(C)[C@H](CC[C@@H]4[C@@]5(C)C/C(=C/c6ccco6)C(=O)C(C)(C)[C@@H]5CC[C@]43C)[C@@H]12`, the growth is -59.1% [100 µM] (active).

As for `C[n+]1cccc(NC(=O)c2ccc3ccc4ccc(C(=O)Nc5ccc[n+](C)c5)nc4c3n2)c1`, the growth was 62.4% (inactive).

With `CCOC(=O)c1nn(C2CCCCO2)c2ccc(NC(=O)Cn3nnc4ccccc43)cc12` (configuration not stated), the growth is 110% (inactive).

Turning to `Cn1cc(-c2nnc(-c3cn(C)c4ncc(Br)cc34)o2)c2ccccc21`, the growth is 88.2% (inactive).

Consider `O=C(Nc1ccc(Oc2ccc(F)cc2)c(Cl)c1)c1cccnn1`, for which the growth was 73.6% (inactive).

With `Cc1ccc2c(n1)C(=O)C(Cl)=C(Nc1ccc(N3CCN(C)CC3)cc1)C2=O`, the growth is -100% (active).

On to `c1cc2ccc1CNCCN1CCNCc3ccc(cc3)Oc3ccc(cc3)CNCCN(CCNCc3ccc(cc3)O2)CCNCc2ccc(cc2)Oc2ccc(cc2)CNCC1`, for which the growth is -94.6% (active).

As to `Cc1ccc(-c2cn(C/C=C3\C=CN(S(=O)(=O)c4ccccc4)CC3)nn2)cc1`, the growth is 108% (inactive).

On to `CCCCCCCCN(CCCCCCCC)CC(O)c1ccc(Cl)c(C)c1Cl` (configuration not stated), for which the growth is 88.9% (inactive).

Another experiment relates to HS 578T breast. The description is as above. Particulars: 10 µM unless noted.
As to `N#C/C(C(=O)c1ccccc1)=C1/C(=O)Nc2ccc(F)cc21`, the growth is 98.6% (inactive).

As to `C=C(C)[C@@H]1CC[C@]2(C(=O)NCCCN)CC[C@]3(C)[C@H](CC[C@@H]4[C@@]5(C)CC[C@H](O)C(C)(C)[C@@H]5CC[C@]43C)[C@@H]12`, the growth was -4.98% [100 µM] (active).

For the compound `O=C1/C(=C\c2cn(CC(O)CN3CCCCC3)c3ccccc23)c2ccccc2N1c1c(Cl)cccc1Cl` (configuration not stated), the growth was -55.3% (active).

Take `COc1ccc(OC)c([N+](=O)[O-])c1C(=O)CNC(C)=O`: the growth was -2.16% (active).

For the compound `CCNc1cc2c(cc1Br)-c1ccccc1C2=O`, the growth is 96.8% (inactive).

Regarding `COc1cc(/C=C/C(=O)/C=C/c2ccc(-n3ccnc3C)cc2)ccc1O`, the growth was 68.6% (inactive).

Take `COc1cc(-c2nc(SCCC(C)C)nc(Nc3ccccc3)c2C#N)cc(OC)c1OC`: the growth is -8.69% (active).

For the compound `Nc1ccc(Cl)c([N+](=O)[O-])c1`, the growth was 110% (inactive).

Consider `CCCCCCCCCCCCNC(=S)N/N=C/c1ccccc1O`, for which the growth was 91.7% (inactive).

Turning to `O=C(N=c1n(-c2ccccc2)nc2n1CCN2C1=NCCN1C(=O)c1ccc(Cl)cc1)c1ccc(Cl)cc1`, the growth was 82.7% (inactive).

In the case of `COc1cc2c(=O)[nH]c3cc([N+](=O)[O-])ccc3c2cc1[N+](=O)[O-]`, the growth is 66.6% (inactive).

For the compound `NC(=O)CC1C=CCC1` (configuration not stated), the growth was 110% (inactive).

Consider `O=C(Nc1cccc2ccccc12)c1cc2ccccc2cc1O`, for which the growth was 32.2% (inactive).

Take `Cc1ccc(N)c(O)c1`: the growth was 92.9% (inactive).

As for `CCOC(=O)CCC[P+](c1ccccc1)(c1ccccc1)c1ccccc1`, the growth was 92.9% (inactive).

Consider `CCN(CC)c1cc(N)c(Cc2c(N)cc(N(CC)CC)cc2Cl)c(Cl)c1`, for which the growth is 56% (inactive).

With `CC1(C)C(=O)/C(=C\c2cccnc2)C[C@]2(C)[C@H]3CC[C@@H]4[C@H]5[C@H](C(=O)/C=C/c6cccnc6)CC[C@]5(C(=O)O)CC[C@@]4(C)[C@]3(C)CC[C@@H]12`, the growth was -0.172% [100 µM] (active).

In the case of `N#CCCc1c[nH]c2ccccc12`, the growth is 94.3% (inactive).

`C[C@@H]1C[C@H]2C(=O)O[C@@H](C)[C@H](NC(=O)[C@H](Cc3cc(F)cc(F)c3)NC(=O)Nc3ccc(C4CC4)cc3F)C(=O)N3CCC[C@H]3C(=O)N3CCCC[C@H]3C(=O)N[C@@H](C)C(=O)N2C1`: the growth is 18.1% (inactive).

Turning to `CCN(CC)CCCC(C)Nc1c2ccc(C)cc2nc2ccc(OC)cc12` (configuration not stated), the growth was 0.397% (active).

With `CC1(C)CC[C@]2(C(=O)O)CC[C@]3(C)C(=CC[C@@H]4[C@@]5(C)C/C(=C/c6ccco6)C(=O)C(C)(C)[C@@H]5CC[C@]43C)[C@@H]2C1`, the growth is -5.24% [100 µM] (active).

Consider `C=C(C)[C@@H]1CC[C@]2(C(=O)O)CC[C@]3(C)[C@H](CC[C@@H]4[C@@]5(C)C/C(=C/c6ccco6)C(=O)C(C)(C)[C@@H]5CC[C@]43C)[C@@H]12`, for which the growth is -1.95% [100 µM] (active).

For the compound `C[n+]1cccc(NC(=O)c2ccc3ccc4ccc(C(=O)Nc5ccc[n+](C)c5)nc4c3n2)c1`, the growth is 74.7% (inactive).

For the compound `Cc1ccc(S(=O)(=O)N/N=C2\CC3CCC2(C)C3(C)C)cc1` (configuration not stated), the growth is 120% (inactive).

`CCOC(=O)c1nn(C2CCCCO2)c2ccc(NC(=O)Cn3nnc4ccccc43)cc12` (configuration not stated): the growth is 99.4% (inactive).

Regarding `Cn1cc(-c2nnc(-c3cn(C)c4ncc(Br)cc34)o2)c2ccccc21`, the growth was 89.6% (inactive).

Consider `O=C(Nc1ccc(Oc2ccc(F)cc2)c(Cl)c1)c1cccnn1`, for which the growth was 95.6% (inactive).

Consider `Cc1ccc2c(n1)C(=O)C(Cl)=C(Nc1ccc(N3CCN(C)CC3)cc1)C2=O`, for which the growth was 58% (inactive).

Regarding `c1cc2ccc1CNCCN1CCNCc3ccc(cc3)Oc3ccc(cc3)CNCCN(CCNCc3ccc(cc3)O2)CCNCc2ccc(cc2)Oc2ccc(cc2)CNCC1`, the growth was -48.7% (active).

With `Cc1ccc(-c2cn(C/C=C3\C=CN(S(=O)(=O)c4ccccc4)CC3)nn2)cc1`, the growth is 97.2% (inactive).

(Values after PubChem BioAssay (NCI).)
